PAFAH1B3 inh = inhibitors of human PAFAH1B3; inhibition, % at 3.39 µM; recombinant PAFAH1B3, FP-rhodamine probe, fluorescence polarization; Q15102; 340,000 compounds, 0.28% hits;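 active = inhibition above the screen-wide average of all tested compounds plus 3 SD, cut at about 25% in these data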;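 note: 0% = enzyme with DMSO only and 100% = wells lacking PAFAH1B3 protein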
PKA-R2B activ = activators of human PKA-R2B complex. activation, % at 11.4 µM. 340,000 compounds, 0.079% hits. PKA-R2B holoenzyme dissociation, Cy5-IP20 fluorescence polarization; R2B truncated from residue 108, S112A mutant; 0% DMSO only, 100% 113 µM cGMP;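 active = activation above a cutoff set at the mean over all compounds plus 3 SD, cut at about 18% in these data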;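 note: higher means more holoenzyme dissociation and a rise in polarization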
PAFAH1B2 inh = blocks human PAF acetylhydrolase 1b catalytic subunit 2 | recombinant PAFAH1B2, FP-rhodamine activity probe, fluorescence polarization | AID 492953 | inhibition, % at 3.39 µM | 340,000 compounds, 1.2% hits;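 active = inhibition above the mean of all tested compounds plus 3 SD, cut at about 24% in these data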;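 note: 0% = enzyme with DMSO and 100% = wells lacking PAFAH1B2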
Target sequence (P68402 whole entry, looked up): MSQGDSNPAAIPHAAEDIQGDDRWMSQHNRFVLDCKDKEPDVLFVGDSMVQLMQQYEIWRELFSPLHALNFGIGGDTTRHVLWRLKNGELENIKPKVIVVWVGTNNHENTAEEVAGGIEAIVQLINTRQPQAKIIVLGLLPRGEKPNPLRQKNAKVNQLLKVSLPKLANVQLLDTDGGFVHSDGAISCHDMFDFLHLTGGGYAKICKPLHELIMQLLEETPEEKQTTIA
PAFAH2 FP inh = PAFAH2 (human) inhibition. Q99487. recombinant PAFAH2, FP-rhodamine activity probe, fluorescence polarization. inhibition, % at 3.39 µM. 340,000 compounds, 0.99% hits. AID 492956;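 active = inhibition above the mean over all tested compounds plus 3 SD, cut at about 30% in these data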;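 note: inhibitors block probe labeling of enzyme so polarization drops; 0% = enzyme with DMSO and 100% = wells lacking PAFAH2 protein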
pPAFAH inh = inhibitors of human plasma PAF acetylhydrolase (pPAFAH). recombinant pPAFAH, FP-rhodamine probe fluorescence polarization. AID 463082. 330,000 compounds, 1.5% hits. Q13093. inhibition, % at 3.39 µM;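 active = inhibition above the mean inhibition across the screen plus 3 SD, cut at about 25% in these data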;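 note: inhibitors block binding of the rhodamine activity-based probe so polarization drops; 0% = enzyme with DMSO and 100% = wells lacking pPAFAH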
Target sequence (Q13093 whole entry, looked up): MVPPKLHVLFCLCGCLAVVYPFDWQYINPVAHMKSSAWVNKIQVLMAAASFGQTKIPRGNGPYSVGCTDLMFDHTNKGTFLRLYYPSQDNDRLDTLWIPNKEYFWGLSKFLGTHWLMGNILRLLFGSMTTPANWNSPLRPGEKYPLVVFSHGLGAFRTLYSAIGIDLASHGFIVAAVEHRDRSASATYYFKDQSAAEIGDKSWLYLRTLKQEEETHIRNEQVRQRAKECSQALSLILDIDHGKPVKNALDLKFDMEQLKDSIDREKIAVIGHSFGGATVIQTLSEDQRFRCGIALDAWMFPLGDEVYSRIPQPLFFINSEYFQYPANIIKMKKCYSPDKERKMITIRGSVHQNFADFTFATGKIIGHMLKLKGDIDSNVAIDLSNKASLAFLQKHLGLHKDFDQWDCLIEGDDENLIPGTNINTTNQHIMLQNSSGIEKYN
PKA-R1A act = activators of PKA-R1A complex | P00514+P68181 | PKA-R1A dissociation, Cy5-IP20 fluorescence polarization; scaled: DMSO 0%, 113 µM cGMP 100% | activation, % at 11.4 µM | 340,000 compounds, 0.083% hits | AID 504707;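 active = percent activation above the mean of all tested compounds plus 3 SD, cut at about 19% in these data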;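 note: higher means more PKAc released from R1A so a rise in polarization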
R2B FP artifact = counter-screen for PKA-R2B activators: fluorescence polarization artifacts; 270 compounds, 6% hits; shares compounds with PKA-R2B activ; FP artifact counterscreen; activation, % at 11.4 µM; in the data active = activation above about 20%;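 note: Cy5 labelled IP20 peptide probe with compound but no PKA protein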
PKA-R2B confirm = confirmation of human PKA-R2B complex activators; fluorescence polarization, activation; shares compounds with PKA-R2B activ; 270 compounds, 9% hits; AID 504797; activation, % at 11.4 µM; in the data active = activation above about 19%
Active calls of the source: *. A selection: hits, their analogues and other compounds. The true share with any hit is near 2.6%.

How did S=C(Nc1ccc(Cl)cc1)N(CCCN1CCOCC1)Cc1cccs1 do in these assays?
PAFAH1B3 inh: 10; PKA-R2B activ: 22*; PAFAH1B2 inh: 8; PAFAH2 FP inh: 11; pPAFAH inh: -4; PKA-R1A act: -1; R2B FP artifact: 2; PKA-R2B confirm: 5

Results for C[C@@H]1CN([C@H](C)CO)C(=O)c2cc(NC(=O)Nc3ccc(C(F)(F)F)cc3)ccc2O[C@H]1CN(C)S(=O)(=O)c1cccs1 ?
PAFAH1B3 inh: -91; PKA-R2B activ: -8; PAFAH1B2 inh: -44; PAFAH2 FP inh: -75; pPAFAH inh: -25; PKA-R1A act: -4

Results for CC(C)(C)c1ccc(NC(=O)COC(=O)C2=COCCO2)cc1 ?
PAFAH1B3 inh: 8; PKA-R2B activ: 4; PAFAH1B2 inh: 1; PAFAH2 FP inh: 22; pPAFAH inh: 9; PKA-R1A act: 1

How did Cc1cc(N2CCCC2=O)ccc1S(=O)(=O)N1CCOCC1 do in these assays?
PAFAH1B3 inh: -4; PKA-R2B activ: 23*; PAFAH1B2 inh: 6; PAFAH2 FP inh: 5; pPAFAH inh: 2; PKA-R1A act: 12; R2B FP artifact: 1; PKA-R2B confirm: 5

How did CC1(C)Cc2c(C#N)c(N)n(-c3ccccc3)c(=S)c2CO1 do in these assays?
pPAFAH inh: 4

How did CCn1c(=O)c(C(=O)NNS(=O)(=O)c2ccc(Cl)cc2)c(O)c2ccccc21 do in these assays?
PAFAH1B3 inh: 7; PKA-R2B activ: 18*; PAFAH1B2 inh: 11; PAFAH2 FP inh: 11; pPAFAH inh: 7; PKA-R1A act: -2; R2B FP artifact: -3; PKA-R2B confirm: -2

How did CCc1ccc(NS(=O)(=O)c2c(C(=O)N3CCCCCC3)c(C)n(C)c2C)cc1 do in these assays?
PAFAH1B3 inh: 0; PKA-R2B activ: -8; PAFAH1B2 inh: 6; PAFAH2 FP inh: -8; pPAFAH inh: -2; PKA-R1A act: 1

Results for CC1=NN(c2nc(-c3ccc(Cl)cc3)cs2)C(=O)C1 ?
PAFAH1B3 inh: 7; PKA-R2B activ: 20*; PAFAH1B2 inh: 7; PAFAH2 FP inh: 21; pPAFAH inh: 13; PKA-R1A act: 6; R2B FP artifact: 0; PKA-R2B confirm: 4

Results for COc1ccc(NS(=O)(=O)c2cc(NC(=O)c3ccccc3F)ccc2N2CCCC2)cc1 ?
PAFAH1B3 inh: 1; PKA-R2B activ: 19*; PAFAH1B2 inh: 4; PAFAH2 FP inh: -2; pPAFAH inh: 3; PKA-R1A act: -10; R2B FP artifact: -3; PKA-R2B confirm: -3

How did O=C1OCC/C1=C\c1ccccc1 do in these assays?
PAFAH1B3 inh: 2; PKA-R2B activ: 4; PAFAH1B2 inh: 1; PAFAH2 FP inh: 8; pPAFAH inh: -6; PKA-R1A act: -6

How did CC(C)CC(OC(=O)c1nsc(Cl)c1Cl)C(=O)NCc1cccs1 (configuration not stated) do in these assays?
PAFAH1B3 inh: 3; PKA-R2B activ: -11; PAFAH1B2 inh: 7; PAFAH2 FP inh: 0; pPAFAH inh: -4; PKA-R1A act: -11

How did O=C(Nc1ccc(Cl)cn1)c1cccc(S(=O)(=O)N2CCCCCC2)c1 do in these assays?
PKA-R2B activ: 20*; PKA-R1A act: 4; R2B FP artifact: 2; PKA-R2B confirm: -2

Results for CCN(C[C@H]1N[C@@](CC)(C(=O)OC)[C@H]2C(=O)N(C)C(=O)[C@@H]12)C(C)=O ?
PAFAH1B3 inh: 3; PKA-R2B activ: 1; PAFAH1B2 inh: 2; PAFAH2 FP inh: 0; pPAFAH inh: -2; PKA-R1A act: -4

What do the screens show for `CC(=O)c1ccc(OCC(=O)Nc2nnc(C3CC3)s2)cc1`?
PKA-R2B activ: 20*; PKA-R1A act: 0; R2B FP artifact: 5; PKA-R2B confirm: 2

Results for Cc1onc(-c2ccccc2)c1C(=O)Nc1ccc(Br)cc1Cl ?
PAFAH1B3 inh: 1; PKA-R2B activ: 19*; PAFAH1B2 inh: -3; PAFAH2 FP inh: -9; pPAFAH inh: -2; PKA-R1A act: 2; R2B FP artifact: 6; PKA-R2B confirm: 0

What do the screens show for `C=CCn1c(SCc2cc(C(C)=O)ccc2OCC)nc2ccccc2c1=O`?
PAFAH1B3 inh: -3; PKA-R2B activ: 19*; PAFAH1B2 inh: 1; PAFAH2 FP inh: -1; pPAFAH inh: -5; PKA-R1A act: 6; R2B FP artifact: 0; PKA-R2B confirm: -1

Results for Cc1ccc(/C(=N\O)c2oc3c(C)c4oc(=O)cc(C)c4cc3c2C)cc1 ?
PAFAH1B3 inh: -4; PKA-R2B activ: -2; PAFAH1B2 inh: -8; PAFAH2 FP inh: -24; pPAFAH inh: -10; PKA-R1A act: 3

Results for CN(c1cccc(NC(=O)CCSc2ccccc2)c1)S(C)(=O)=O ?
PAFAH1B3 inh: 2; PKA-R2B activ: -5; PAFAH1B2 inh: 8; PAFAH2 FP inh: 8; pPAFAH inh: 9; PKA-R1A act: -5

What do the screens show for `COc1ccc(CNC(=O)COC(=O)c2ccc(Br)cc2)cc1`?
PAFAH1B3 inh: 8; PKA-R2B activ: -4; PAFAH1B2 inh: 4; PAFAH2 FP inh: -17; pPAFAH inh: 12; PKA-R1A act: -2

How did O=C1NC(c2ccccc2)N=C2Oc3ccccc3C=C12 (configuration not stated) do in these assays?
PAFAH1B3 inh: 15; PKA-R2B activ: 7; PAFAH1B2 inh: 3; PAFAH2 FP inh: -1; PKA-R1A act: 7

What do the screens show for `O=S(=O)(NCCc1ccccc1)c1cccc(S(=O)(=O)N2CCOCC2)c1`?
PAFAH1B3 inh: 12; PKA-R2B activ: -7; PAFAH1B2 inh: 9; PAFAH2 FP inh: 6; pPAFAH inh: 22; PKA-R1A act: -10

Results for CNC(=O)COc1ccc(S(=O)(=O)Nc2ccc(C)cc2)cc1 ?
PAFAH1B3 inh: 9; PKA-R2B activ: 3; PAFAH1B2 inh: 5; PAFAH2 FP inh: -4; pPAFAH inh: 22; PKA-R1A act: -14

Results for CCCCN(C(=O)CC1CCCC1)c1c(N)n(Cc2ccccc2)c(=O)[nH]c1=O ?
PKA-R2B activ: -9; PKA-R1A act: -6

How did CN(C)c1ccc(N=Nc2ccc(S(=O)(=O)O)cc2)c2ccccc12 do in these assays?
PAFAH1B3 inh: 4; PKA-R2B activ: 30*; PAFAH1B2 inh: 3; PAFAH2 FP inh: 13; pPAFAH inh: 30*; PKA-R1A act: -8; R2B FP artifact: -2; PKA-R2B confirm: 11

What do the screens show for `CCOC(=O)C1=C(c2ccccc2)NC(SCC(=O)Nc2ccccc2C)=C(C#N)C1c1ccco1` (configuration not stated)?
PAFAH1B3 inh: 4; PKA-R2B activ: 19*; PAFAH1B2 inh: 1; PAFAH2 FP inh: -14; pPAFAH inh: -4; PKA-R1A act: 2; R2B FP artifact: 4; PKA-R2B confirm: 1
